Hits are enriched below; roughly 3% of the tested compounds scored in any of these assays.
SENP6 block: SENP6 protease inhibitors, primary screen, biochemical, luminescence, uHTS; Recombinant SENP6 catalytic domain, aminoluciferin luminescence; 330,000 tested, 1.8% active; inhibition, % at 10 µM; Sentrin-specific protease 6 (Homo sapiens), Q9GZR1; AID 2599, 2010;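 active means inhibition above about 50% at the single tested dose, limit read from the data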;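 further: plate controls were DMSO wells with enzyme for no effect and DMSO wells lacking enzyme for full effect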
Target sequence (Q9GZR1 628-1112 limits assumed): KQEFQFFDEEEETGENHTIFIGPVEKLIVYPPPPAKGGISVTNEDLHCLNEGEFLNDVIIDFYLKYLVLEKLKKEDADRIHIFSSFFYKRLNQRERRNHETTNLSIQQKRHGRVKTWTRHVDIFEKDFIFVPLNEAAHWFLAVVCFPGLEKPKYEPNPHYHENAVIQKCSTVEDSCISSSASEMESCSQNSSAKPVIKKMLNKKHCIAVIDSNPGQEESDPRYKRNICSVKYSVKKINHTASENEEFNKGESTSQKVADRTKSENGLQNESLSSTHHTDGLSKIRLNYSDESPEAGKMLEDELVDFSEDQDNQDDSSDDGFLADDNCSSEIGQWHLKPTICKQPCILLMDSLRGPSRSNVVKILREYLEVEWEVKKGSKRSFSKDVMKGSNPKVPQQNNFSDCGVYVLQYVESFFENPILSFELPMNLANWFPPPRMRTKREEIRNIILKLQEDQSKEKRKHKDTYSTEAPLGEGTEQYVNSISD
PPC-1+TRAIL kill: compounds killing PPC-1 cancer cells with TRAIL present, primary screen, TRAIL potentiator project, ATPLite luminescence, uHTS; PPC-1 cells + TRAIL, ATPLite viability luminescence; cell killing (% activity), % at 4 µM or 5 µM; 220,000 tested, 0.41% active;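 active means cell killing above 50% in the first pass at 4 µM, then a duplicate retest at 5 µM averaging 50% or more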;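 further: plate controls were cells with TRAIL plus DMSO for no effect and medium-only wells lacking cells for full effect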
SENP8 block-1: human SENP8 protease inhibitors, primary screen, biochemical, fluorescence, Nedd8 protein substrate, uHTS | 360,000 tested, 0.64% active | inhibition, % at 20 µM | Sentrin-specific protease 8 (Homo sapiens), Q96LD8 | recombinant SENP8; in the data active means inhibition mostly above about 40%, no sharp cut-off; inactive means mostly below about 27%
TRAIL sens C8: viability loss with TRAIL in NB7+C8 cells, primary screen, TRAIL sensitizer project, cell-based, ATPlite luminescence | 360,000 tested, 1% active | inhibition (viability loss, TRAIL sensitization), % at 10 µM;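 active means compounds causing at least 50% loss of cell viability in the single-dose screen, relative to plate controls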
SENP7 block: SENP7 protease inhibitors, primary screen, biochemical, luminescence, uHTS | Sentrin-specific protease 7 (Homo sapiens), Q9BQF6 | recombinant SENP7, Z-RLRGG-aminoluciferin luminescence, 40 min | inhibition, % at 5 µM | 330,000 tested, 1.5% active | AID 434973, 2010;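 active means inhibition above about 50% at the single test dose, limit read from the data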;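 further: plate controls were DMSO with enzyme for no effect and no enzyme buffer wells for full effect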
SENP8 block-2: SENP8 protease inhibitors, primary screen, biochemical, luminescence. Sentrin-specific protease 8 (Homo sapiens), Q96LD8. purified SENP8, Z-RLRGG-aminoluciferin cleavage. inhibition, % at 10 µM. 330,000 tested, 1.2% active; in the data active means inhibition above about 50%
SENP8 confirm: SENP8 protease inhibitors, retest, confirmation, biochemical, luminescence, single concentration; 6,200 tested, 40% active; inhibition, % at 12.5 µM; shares compounds with SENP7 block; Recombinant SENP8, Z-RLRGG-aminoluciferin luminescence, 60 min; AID 488912, 2010;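 active means mean inhibition across replicates above about 50%, limit read from the data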
SENP6 confirm: SENP6 protease inhibitors, confirmation, biochemical, luminescence, single concentration; AID 488915, 2010; inhibition, % at 12.5 µM; recombinant SENP6, Z-RLRGG-aminoluciferin luminescence; shares compounds with SENP7 block; 6,200 tested, 58% active
SENP7 confirm: SENP7 protease inhibitors, retest, confirmation, biochemical, luminescence, single concentration. shares compounds with SENP7 block. recombinant SENP7, Z-RLRGG-aminoluciferin luminescence, 40 min. inhibition, % at 12.5 µM. 6,200 tested, 69% active. AID 488917, 2010
Casp3 select: caspase-3 protease inhibitors, confirmation, selectivity assay for SENP inhibitor project, biochemical, single concentration; shares compounds with SENP7 block; purified caspase-3, Z-DEVD-aminoluciferin luminescence, 60 min; inhibition, % at 12.5 µM; 6,200 tested, 60% active; AID 488918, 2010;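 active means mean inhibition above about 50%, limit read from the data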;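 further: plate controls were enzyme with DMSO for no effect and wells without caspase-3 for full effect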
SENP luc ctr: luminescence interference (SENP counter-screen); 6,200 tested, 39% active; shares compounds with SENP7 block; Pre-incubated SENP8/Z-RLRGG-aminoluciferin, luciferase luminescence interference; AID 488919; inhibition, % at 12.5 µM;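 active means mean inhibition above about 50% when retested at one dose, limit read from the data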;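 further: plate controls were DMSO wells with completed reaction for no effect and substrate without enzyme for full effect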
* = called active by the depositor; i = inactive; . = no result shown.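 How the source made its calls, unless noted: active means mean inhibition above about 50% in the one-dose retest (limit read from the data); inactive means the rest.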

SMILES	SENP6 block	PPC-1+TRAIL kill	SENP8 block-1	TRAIL sens C8	SENP7 block	SENP8 block-2	SENP8 confirm	SENP6 confirm	SENP7 confirm	Casp3 select	SENP luc ctr
O=c1oc2cc(O)ccc2cc1-c1ccccc1	90.3*	.	-363.2	5.4	88.1*	91.0*	94.0*	93.7*	99.3*	91.9*	92.1*
OC(c1ccccc1)c1nc(-c2cc3ccccc3o2)cs1 (centres undefined)	.	.	-13.5	9.5	.	.	.	.	.	.	.
O=C(c1ccc2c3n(nc2c1)-c1ccc(Cl)cc1CO3)N1CCCCC1	87.1*	37.6	-30.1	14.9	84.1*	86.1*	83.7*	94.3*	100.4*	93.7*	13.7
Cc1oc2c(c1C(=O)O)C(=O)c1ccccc1C2=O	63.5*	20.2	44.9*	13.0	18.1	29.8	11.8	51.7*	30.0	51.3*	17.7
COc1cc(CNC(=O)C2CC(O)CN2C(=O)Nc2ccccc2)cc(OC)c1OC (centres undefined)	.	.	5.3	4.7	.	.	.	.	.	.	.
Cc1nnc2sc(-c3cccc(F)c3)nn2c1=O	47.5	.	15.9	-0.8	0.6	69.7*	50.1*	63.1*	21.4	58.0*	-8.0
CCc1nc2c(OCc3cc(Cl)cc(Cl)c3)cccn2c1N(C=O)Cc1ccc(OC)cc1	.	.	-6.2	3.5	.	.	.	.	.	.	.
O=C(Nc1ccc(C(F)(F)F)cc1)c1ccccc1	39.7	.	17.0	0.0	62.7*	20.0	-4.4	16.5	41.7	32.4	4.2
O=C(NC1=NCCS1)c1ccc(Cl)c(Cl)c1	69.5*	.	27.4	6.4	59.9*	43.2	10.9	63.0*	49.2	64.6*	8.8
COc1ccccc1NS(=O)(=O)c1ccc(NC(=O)c2[nH]nc(OC)c2[N+](=O)[O-])cc1	-4.8	.	0.6	-2.9	6.1	3.1	.	.	.	.	.
Cc1cccc(NCc2nc3ccccc3n2Cc2ccccc2)c1	57.9*	-14.4	-0.7	-6.2	27.2	22.7	29.4	26.3	57.9*	25.4	34.8
O=C(/C=C/c1ccc(Cl)cc1)NC(=S)Nc1ccccc1C(=O)O	-9.6	-5.4	-1.9	-41.7	8.8	4.7	.	.	.	.	.
CN1OC[C@@H]2CN(Cc3ccccc3)[C@H](c3cccc(-c4ccccc4)c3)C[C@@H]21	.	.	3.0	10.4	.	.	.	.	.	.	.
Cc1ccsc1C(=O)OCc1csc(-c2ccccc2)n1	96.2*	7.1	11.8	6.6	98.6*	95.7*	95.5*	91.8*	47.2	94.3*	87.8*
O=C1CC(c2ccccc2)Oc2cc(O)cc(O)c21 (centres undefined)	26.4	22.4	2.0	0.2	17.5	36.0	.	.	.	.	.
Cc1ccc(C(=O)Nc2ccc3c(c2)OCCO3)c(Cl)c1	89.1*	.	10.0	82.9*	84.7*	78.0*	81.4*	78.6*	93.7*	86.8*	81.8*
COc1ccc(N2C(=O)/C(=C/c3ccc([N+](=O)[O-])cc3)C=C2c2ccccc2)cc1	-9.3	8.5	20.7	12.4	60.5*	0.8	7.2	6.9	9.4	7.1	1.9

Screens deposited in PubChem BioAssay by Sanford-Burnham Center for Chemical Genomics.
